Laboratory results taken from article PMC7819943, “Rice protein-binding microarrays: a tool to detect cis-acting elements near promoter regions in rice”.
Whole data set: some 35,000 sequences, median “fluorescence intensity (a.u.)” near 10,000, cut for the highest 2% near 52,000. The sample as a whole holds a higher share of the highest values than the screen did.

Each sequence was assayed against T1, OsWOX13 (Oryza sativa, UniProt Q5QMM3 1-267) (assay: protein-binding microarray (RPBM); PBS, 2% BSA, 51.3 ng/ul salmon testes DNA, 50 uM zinc acetate, 200 nM TF, 25 C, 1 h; high values mean tight binding). Conditions: protein: recombinant; tags: N-terminal polyhistidine and DsRed monomer fusion (pET32a); label: CyDye5-dUTP incorporated in the synthesized complementary strand; 3' TTTTT single-stranded linker to array surface; dsDNA, one strand shown.
T1 sequence: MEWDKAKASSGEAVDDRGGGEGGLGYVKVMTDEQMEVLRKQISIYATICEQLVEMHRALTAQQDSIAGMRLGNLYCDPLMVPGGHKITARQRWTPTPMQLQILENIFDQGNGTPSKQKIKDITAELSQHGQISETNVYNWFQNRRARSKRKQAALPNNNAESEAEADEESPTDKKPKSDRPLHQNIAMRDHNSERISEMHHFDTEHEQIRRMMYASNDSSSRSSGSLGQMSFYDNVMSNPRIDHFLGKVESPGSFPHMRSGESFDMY
Procedure, shortened: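 Binding signal here means per-feature fluorescence intensity in arbitrary units. The values were read on an Axon 4000B scanner after a custom Agilent array, double-stranded by primer extension with Cy5-dUTP, was incubated with 200 nM protein at 25 °C for 1 h in PBS with 2% BSA, salmon testes DNA and 50 µM zinc acetate, then washed. The proteins were transcription factors with an N-terminal polyhistidine tag and DsRed, expressed in E. coli BL21-CodonPlus and purified on Ni–NTA.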

Sequence	binding signal
GAAGATTGAGCTCTGCAGCAACAACCCAAACACACAAAGCCGGAGTCACCTAGTGCAG	3290 fluorescence intensity (a.u.)
TTGTCCATCACAATTGCTAATTAACTAAGACACCCTTCCTCGGAGTCACCTAGTGCAG	21100 fluorescence intensity (a.u.)
ATTAAATTTGGGCTAACTGGCCTCCACACATCCCATATAACGGAGTCACCTAGTGCAG	11000 fluorescence intensity (a.u.)
GATTAATTAGACTTAATAAATTTGTCTCACGGTTTACGGACGGAGTCACCTAGTGCAG	40500 fluorescence intensity (a.u.)
GCACCTTTCAAATTCATCTGATTTATGCATTCTTCTGTAACGGAGTCACCTAGTGCAG	3340 fluorescence intensity (a.u.)
TTTCTTTTGAAATTGATTACAATCTACATAAGGAGAGTCGCGGAGTCACCTAGTGCAG	16500 fluorescence intensity (a.u.)
CTATTGATTATGATAATTTGAAGTTATATAGCTTGATTTGCGGAGTCACCTAGTGCAG	57700 fluorescence intensity (a.u.)
GATGATTGACTTATTATGCTATAATAATATGCTGAATGAACGGAGTCACCTAGTGCAG	40600 fluorescence intensity (a.u.)
GGTTGGATGGTTGGATTTGATGTGGATTTGAATTGTTATGCGGAGTCACCTAGTGCAG	7890 fluorescence intensity (a.u.)
TAGATAGATAGATAGATATAGTTGGTGTGTTTGACCCTAGCGGAGTCACCTAGTGCAG	36400 fluorescence intensity (a.u.)
TTATGATATATTGATCGTAGGATTGGGATTGGGATCCTATCGGAGTCACCTAGTGCAG	15800 fluorescence intensity (a.u.)
AGCCTAATTAATTTGTCATTAGCAAATGTTTACTGTAGCACGGAGTCACCTAGTGCAG	57000 fluorescence intensity (a.u.)
AGGTGGCCCCATTAATTGATGATGAAATGCAAACCTAAATCGGAGTCACCTAGTGCAG	9480 fluorescence intensity (a.u.)
AATGTGTTAACTAATCAACTCGTCTCCCATCTCCTGCAAGCGGAGTCACCTAGTGCAG	5480 fluorescence intensity (a.u.)
CCCTTGTTTCTGTTTTGATTGCAACCTAAGAGACTCTTGACGGAGTCACCTAGTGCAG	6270 fluorescence intensity (a.u.)
ATGGAATTGATTAGAAGCCAGCCAGGCAGGGGAGGGTCGTCGGAGTCACCTAGTGCAG	33900 fluorescence intensity (a.u.)
ATGACTATTTTCACCTATAATTATAAGTTATGGAACAATACGGAGTCACCTAGTGCAG	4820 fluorescence intensity (a.u.)
CTGTAATCTTGCTGATTGAATTCTATTTTGATGTGCAGAGCGGAGTCACCTAGTGCAG	44800 fluorescence intensity (a.u.)
ACAAAGTAATTGATTTCTTGTGTGAGGCCTTGTTTAGATCCGGAGTCACCTAGTGCAG	53400 fluorescence intensity (a.u.)
AGAAATTGATTCGTCGAGGATATTGATCTATTAGTAAATGCGGAGTCACCTAGTGCAG	36700 fluorescence intensity (a.u.)

Sequence	binding signal
ATCTGGCAATAATTTACAATTAATTGATACCTTATTGCCTCGGAGTCACCTAGTGCAG	54800 fluorescence intensity (a.u.)
AACCATGTTTGACTCAACATAATTAGTGCGACAAACCGCACGGAGTCACCTAGTGCAG	4590 fluorescence intensity (a.u.)
ATATATATAATTAGGATTGTTATATGCATAGGTTTGCATTCGGAGTCACCTAGTGCAG	18400 fluorescence intensity (a.u.)
TTTGGATTGGGTTTGGTGGTTGGGTGGGAGGGAGGGAGCTCGGAGTCACCTAGTGCAG	18700 fluorescence intensity (a.u.)
ACATCACTAATTAATGTAATTTAAGTGGCTCATTTGCTCACGGAGTCACCTAGTGCAG	31900 fluorescence intensity (a.u.)
GAATTGATGGAATTTAGGCCGCCAGCAAGCAAAGACCGAGCGGAGTCACCTAGTGCAG	13300 fluorescence intensity (a.u.)
ATCGTAATAGAATATGTCACATTCGGTTTTGGCTCAAGTTCGGAGTCACCTAGTGCAG	5710 fluorescence intensity (a.u.)
GAGTAAATTGCACACGGATGCAATCAATTGACCTGTGCTGCGGAGTCACCTAGTGCAG	20000 fluorescence intensity (a.u.)
ATTTTGGTTTCTGTTATTGACAAAACAACTCACTCATTCCCGGAGTCACCTAGTGCAG	3480 fluorescence intensity (a.u.)
AAAATTGACTATAAATGATTTGGAGCCGGTAGTTGGCTATCGGAGTCACCTAGTGCAG	51700 fluorescence intensity (a.u.)
ATAATTATTATGTCTGGTAGGATAGGATTTAGATGGTAAGCGGAGTCACCTAGTGCAG	5670 fluorescence intensity (a.u.)
AGAGACAGCGAATCAATTAGCCAATGCTAATAATTTATAACGGAGTCACCTAGTGCAG	8160 fluorescence intensity (a.u.)
GATAAATTAATAAAATTATCAAAATTTTATGATTGGTTTACGGAGTCACCTAGTGCAG	54900 fluorescence intensity (a.u.)
ATTACTTATCTGATTTACGATCCGACTTAACCACTGTATTCGGAGTCACCTAGTGCAG	4150 fluorescence intensity (a.u.)
TGAAATTTCTCTTCATTTTGTTTTAAATCCTGGACAGACACGGAGTCACCTAGTGCAG	3370 fluorescence intensity (a.u.)
TATGAGATATCATTTAATTATATAATAAATATAATGATGTCGGAGTCACCTAGTGCAG	4610 fluorescence intensity (a.u.)
ACTTGCATGCTTAATTGATTTAGTTGGTGACCTTATATCTCGGAGTCACCTAGTGCAG	37800 fluorescence intensity (a.u.)
TAAATTTAAACGGTAAATTAAGGAGAGGGAGGTCATTCTTCGGAGTCACCTAGTGCAG	6560 fluorescence intensity (a.u.)
GGCTTCCTTAATTGTACATGTCTCTCTTCATTCTGCTGCACGGAGTCACCTAGTGCAG	5930 fluorescence intensity (a.u.)
TCACTGTTATTTAATTATATATATATATATATATTCATGCCGGAGTCACCTAGTGCAG	8880 fluorescence intensity (a.u.)

Sequence	binding signal
TATTGATTTGATAAAACTAATTTAGCATTATAAATATTATCGGAGTCACCTAGTGCAG	21300 fluorescence intensity (a.u.)
TATAGTGCAGATTTTGAAATTGATGAGTGCACGTTTGGGCCGGAGTCACCTAGTGCAG	6560 fluorescence intensity (a.u.)
AAGATAAAATGTATGATTGTATGCCTAATTTGAATAGTGGCGGAGTCACCTAGTGCAG	15900 fluorescence intensity (a.u.)
ACATGTTAATTTTAACATTGACTAATAGTAAGTAGTGAGCCGGAGTCACCTAGTGCAG	25000 fluorescence intensity (a.u.)
ACGCCATGATTGACAATGTGATGCTACAGTAAACATTTGCCGGAGTCACCTAGTGCAG	53900 fluorescence intensity (a.u.)
CGTTTAATTGTGTATATATATAGCCACATTAAAGTACACACGGAGTCACCTAGTGCAG	11100 fluorescence intensity (a.u.)
TCTCGCTTCTGCCACTGCTGGCTGTGCTGCTTCCCTAGCTCGGAGTCACCTAGTGCAG	65100 fluorescence intensity (a.u.)
ATGATTGATTTGGGTAACATACCAAACACCAAACAGTTCACGGAGTCACCTAGTGCAG	56600 fluorescence intensity (a.u.)
TGGTGATAATGTCATTCTGTTATTACAGAGGTCAACGTGTCGGAGTCACCTAGTGCAG	3410 fluorescence intensity (a.u.)
TTAAATTTAAATTTAAATTTAATTTTGAGATTTCTTTTCACGGAGTCACCTAGTGCAG	55700 fluorescence intensity (a.u.)
TCATTTCTCCAATCATAGGAGCTGGCGCATTGATCGATCACGGAGTCACCTAGTGCAG	6160 fluorescence intensity (a.u.)
GGGCCTGGTCCTGATTGGACTTCCTTATCTGTCTATCACACGGAGTCACCTAGTGCAG	10700 fluorescence intensity (a.u.)
TCTTGTAATTATTCTATGTTTAATACTCTAAATTAGCATCCGGAGTCACCTAGTGCAG	20000 fluorescence intensity (a.u.)
ATGGCTAATTATGGACTAATTAGACTCAAAAGATTCGTTTCGGAGTCACCTAGTGCAG	19800 fluorescence intensity (a.u.)
GTTCGATTGAGATAGCTCTTAACATCAGTGACTTCTAGCCCGGAGTCACCTAGTGCAG	3800 fluorescence intensity (a.u.)
TGTCTAATTGGTATCGTGAAGACTCTGAACCATTTCCATCCGGAGTCACCTAGTGCAG	35200 fluorescence intensity (a.u.)
GCCGCCACCTTCGCCTTTATAAAGCTTACCTTTGCTACCACGGAGTCACCTAGTGCAG	64800 fluorescence intensity (a.u.)
TAAATAAATGATTGGGCTTGTTAATGGGCTTCCTCTTCCTCGGAGTCACCTAGTGCAG	41900 fluorescence intensity (a.u.)
CCTCGCGCGCAGATAATTATCACAACTTATGGGGAGCTTGCGGAGTCACCTAGTGCAG	3290 fluorescence intensity (a.u.)
ATATAAATATTAGTAATCAATTGAGGGAACATTTGATTTGCGGAGTCACCTAGTGCAG	11300 fluorescence intensity (a.u.)
